The source of these data is PubChem BioAssay (NCI).

The panel holds about 83,000 compounds, 20% with a hit somewhere; the sample as a whole holds those more often.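 Method: cells in 96-well plates; compound added at one concentration; 48 h incubation; percent growth measured; values under 10 scored active.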 A number with no mark means an inactive call. Calls of active or inactive are those of the source.

What all share (assay): NCI-60 one-dose screen, 48 h (100 = growth as untreated, 0 = no growth, -100 = all killed)
The test system of one experiment is NCI-H226 lung. The following applies: 10 µM.
For another experiment, the system named is NCI-H322M lung. The settings on record: 10 µM.
For the next experiment, the system named is HOP-62 NSCLC. The following applies: 10 µM.
The test system of the next experiment is NCI-H460 lung. The settings on record: 10 µM.
The test system of a further experiment is A549/ATCC NSCLC. The settings on record: 10 µM.
The subject of another experiment is DU-145 prostate. The settings on record: 10 µM.
Another experiment relates to SF-268 CNS. The settings on record: 10 µM.
Another experiment deals with SF-295 CNS. The settings on record: 10 µM.
A further experiment deals with SF-539 CNS. The settings on record: 10 µM.
The subject of the next experiment is M14 melanoma. The following applies: 10 µM.
A further experiment has as its system HCT-15 colon. The following applies: 10 µM.
The next experiment concerns HT29 colon. The settings on record: 10 µM.
A further experiment relates to SNB-75 CNS. The settings on record: 10 µM.
For the next experiment, the system named is SNB-19 CNS. The settings on record: 10 µM.
Another experiment relates to U251 CNS. The settings on record: 10 µM.
The test system of another experiment is PC-3 prostate. The settings on record: 10 µM.
For another experiment, the system named is SK-MEL-5 melanoma. The settings on record: 10 µM.
A further experiment relates to UACC-62 melanoma. The settings on record: 10 µM.
For a further experiment, the system named is SK-MEL-28 melanoma. The settings on record: 10 µM.
The subject of the next experiment is HL-60(TB) leukemia. The following applies: 10 µM unless noted.

`C[C@H]1[C@H](OC(=O)CCC(=O)N(CCCc2cn(-c3ccc(C#N)cc3)nn2)CCNc2ccnc3cc(Cl)ccc23)O[C@@H]2OC3(C)CC[C@H]4[C@H](C)CC[C@@H]1[C@@]24OO3`: the growth is 60.3% in the experiment with NCI-H226 lung; 82.9% in the experiment with NCI-H322M lung; 66.4% in the experiment on HOP-62 NSCLC; 58.2% in the experiment with NCI-H460 lung; 51.5% with A549/ATCC NSCLC; 69.3% in the experiment on DU-145 prostate. The growth was 54.9% in the experiment on SF-268 CNS; 53.8% in the experiment on SF-295 CNS; 44.5% in the experiment on SF-539 CNS; 48.1% with M14 melanoma; 12.1% in the experiment with HCT-15 colon; 18.6% in the experiment with HT29 colon. The growth in the experiment with SNB-75 CNS is 72.1%; in the experiment with SNB-19 CNS, 69.8%; in the experiment with U251 CNS it was 51.9%; in the experiment on PC-3 prostate it was 33.9%; in the experiment with SK-MEL-5 melanoma, 22.9%; in the experiment with UACC-62 melanoma, 43.3%. Further, the growth was 59.5% with SK-MEL-28 melanoma and -29.9% (active) in the experiment on HL-60(TB) leukemia.
For the compound `O=C(/C=C/c1ccc(Cl)cc1)c1nc2ccccc2n1Cc1ccc(Br)cc1`, the growth with NCI-H226 lung was 57.4%; with NCI-H322M lung it was 78.8%; in the experiment on HOP-62 NSCLC it was 65.5%; in the experiment with NCI-H460 lung, 58.1%; in the experiment with A549/ATCC NSCLC, 73.4%; with DU-145 prostate, 66.1%. Moreover, the growth with SF-268 CNS is 75.3%; with SF-295 CNS, 73.3%; with SF-539 CNS, 43.8%; with M14 melanoma, 65.4%; in the experiment on HCT-15 colon, 21.4%; in the experiment with HT29 colon, 38.1%. Besides, the growth in the experiment with SNB-75 CNS is 79.2%; in the experiment with SNB-19 CNS, 65.9%; in the experiment on U251 CNS, 34.4%; with PC-3 prostate, 36.6%; with SK-MEL-5 melanoma, 85%; in the experiment with UACC-62 melanoma it was 48.6%. Further, the growth in the experiment with SK-MEL-28 melanoma is 80.1%; with HL-60(TB) leukemia, 35.8%.
With `CCOC(=O)C1=C(Nc2ccccc2)C(=O)OC12C(=O)Nc1ccccc12` (stereo not given), the growth is 115% with NCI-H226 lung; 103% with NCI-H322M lung; 97.6% with HOP-62 NSCLC; 108% in the experiment with NCI-H460 lung; 112% in the experiment with A549/ATCC NSCLC; 114% with DU-145 prostate. The growth was 95.7% in the experiment on SF-268 CNS; 107% in the experiment with SF-295 CNS; 97.6% in the experiment on SF-539 CNS; 105% with M14 melanoma; 105% in the experiment on HCT-15 colon; 111% in the experiment on HT29 colon. Besides, the growth is 80.6% in the experiment on SNB-75 CNS; 96.4% in the experiment with SNB-19 CNS; 109% in the experiment on U251 CNS; 91.3% in the experiment with PC-3 prostate; 107% in the experiment on SK-MEL-5 melanoma; 93.5% in the experiment with UACC-62 melanoma. The growth in the experiment on SK-MEL-28 melanoma is 107%; in the experiment with HL-60(TB) leukemia, 102%.
For `C[C@H]1[C@@H](Oc2ccc(-c3cn(-c4ccnc5cc(Cl)ccc45)nn3)cc2)O[C@@H]2OC3(C)CC[C@H]4[C@H](C)CC[C@@H]1[C@@]24OO3`, the growth in the experiment on NCI-H226 lung is 48.2%; with NCI-H322M lung, 69.3%; in the experiment on HOP-62 NSCLC it was 46.3%; with NCI-H460 lung it was 25.3%; in the experiment with A549/ATCC NSCLC it was 35.2%; in the experiment with DU-145 prostate, 51.6%. In addition, the growth is 46.3% with SF-268 CNS; 37.6% in the experiment with SF-295 CNS; 30.5% in the experiment with SF-539 CNS; 31.8% in the experiment with M14 melanoma; 12.8% in the experiment on HCT-15 colon; 22.3% in the experiment on HT29 colon. Moreover, the growth in the experiment on SNB-75 CNS is 61.6%; with SNB-19 CNS it was 40.4%; with U251 CNS it was 39.1%; in the experiment with PC-3 prostate, 29.2%; with SK-MEL-5 melanoma, 20.3%; with UACC-62 melanoma, 21.2%. Besides, the growth was 33.3% with SK-MEL-28 melanoma and 6.05% (active) in the experiment with HL-60(TB) leukemia.
Take `O=C(/C=C/c1cccc(Br)c1)c1nc2ccccc2n1Cc1ccc(Br)cc1`: the growth in the experiment with NCI-H226 lung is -67.7% (active); with NCI-H322M lung, 51.9%; with HOP-62 NSCLC it was -42% (active); in the experiment with NCI-H460 lung, -40.3% (active); with A549/ATCC NSCLC it was 28%; in the experiment with DU-145 prostate, 4.37% (active). The growth is 26.8% with SF-268 CNS; -19.7% (active) with SF-295 CNS; -66% (active) in the experiment on SF-539 CNS; -31.7% (active) in the experiment with M14 melanoma; -78% (active) in the experiment with HCT-15 colon; -49% (active) with HT29 colon. Moreover, the growth in the experiment with SNB-75 CNS is 59.7%; in the experiment on SNB-19 CNS, -67% (active); in the experiment with U251 CNS, -83.3% (active); in the experiment on PC-3 prostate, 0.947% (active); in the experiment with SK-MEL-5 melanoma, -26.4% (active); in the experiment with UACC-62 melanoma it was -82.5% (active). In addition, the growth with SK-MEL-28 melanoma was -53.4% (active); in the experiment on HL-60(TB) leukemia, -19.3% (active).
`COc1cc2cc(C(=O)N3C[C@@H](CCl)c4c3cc(OC(=O)N3CCN(C)[C@@H]5CSSC[C@H]53)c3ccccc43)[nH]c2c(OC)c1OC`: the growth is -42.7% (active) with NCI-H226 lung; -12.4% (active) in the experiment on NCI-H322M lung; -19.1% (active) in the experiment with HOP-62 NSCLC; -68.9% (active) in the experiment on NCI-H460 lung; -58.4% (active) in the experiment on A549/ATCC NSCLC; 1.52% (active) in the experiment with DU-145 prostate. Moreover, the growth with SF-268 CNS is 2.46% (active); in the experiment with SF-295 CNS it was -43.2% (active); in the experiment with SF-539 CNS, -96% (active); with M14 melanoma, -76.2% (active); in the experiment on HCT-15 colon it was -18.7% (active); in the experiment on HT29 colon, -50.7% (active). Further, the growth in the experiment with SNB-75 CNS was -74.3% (active); in the experiment with SNB-19 CNS, -15.4% (active); in the experiment with U251 CNS it was -14.6% (active); with PC-3 prostate it was -24.8% (active); with SK-MEL-5 melanoma it was -100% (active); with UACC-62 melanoma, -92.9% (active). Further, the growth in the experiment with SK-MEL-28 melanoma is -94.8% (active); in the experiment on HL-60(TB) leukemia, -43.4% (active).
Take `O=C(/C=C/c1ccc(Cl)cc1)c1nc2ccccc2n1Cc1ccc(F)cc1`: the growth is 36.6% with NCI-H226 lung; 53.5% in the experiment with NCI-H322M lung; 17.7% in the experiment with HOP-62 NSCLC; 26.8% with NCI-H460 lung; 44.7% in the experiment with A549/ATCC NSCLC; 37.6% in the experiment on DU-145 prostate. In addition, the growth was 39.9% in the experiment with SF-268 CNS; 50.7% in the experiment on SF-295 CNS; -41.7% (active) in the experiment with SF-539 CNS; 16.1% in the experiment with M14 melanoma; -1.45% (active) in the experiment with HCT-15 colon; 5.22% (active) with HT29 colon. Also, the growth is 60.9% in the experiment with SNB-75 CNS; 25% with SNB-19 CNS; -62.8% (active) in the experiment on U251 CNS; 19.5% with PC-3 prostate; 69% with SK-MEL-5 melanoma; 23.5% with UACC-62 melanoma. Further, the growth was 38.9% in the experiment with SK-MEL-28 melanoma and -2.58% (active) in the experiment with HL-60(TB) leukemia.
